Here are results for one molecule from PubChem BioAssay (EPA / NIEHS).

A short description of assay [1]: CCTE_Shafer_MEA_dev_firing_rate_mean: CCTE's Neural Network Formation Assay for Mean Firing Rate, Shafer Lab (AID 2284031). An outline of the steps: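 Extracellular spike frequency, AUC over DIV 5–12 recordings, in rat cortical neuron MEA cultures dosed from plating; loss direction vs DMSO.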
A short description of assay [2]: CCTE_Shafer_MEA_dev_per_burst_spike_percent: CCTE's Neural Network Formation Assay for Percent of Spikes in a Burst, Shafer Lab (AID 2284032). An outline of the steps: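 Value is trapezoidal AUC over recordings on days 5, 7, 9 and 12 of the well-mean fraction of spikes falling in single-electrode bursts; rat cortical cultures exposed continuously from plating, treatment renewed DIV 5 and 9, fitted downward against DMSO.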

Assay [3] in a line: CCTE_Shafer_MEA_dev_active_electrodes_number: CCTE's Neural Network Formation Assay for Number of Active Electrodes, Shafer Lab (AID 2284040; active means hit-call score of the fitted dose curve at least 0.9, where 1 is the maximum). In a few lines: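 Developing rat cortical networks on MEAs, exposed DIV 0–12. Value is the AUC of active-electrode counts (≥5 spikes/min) from days 5, 7, 9, 12, relative to DMSO.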
A short description of assay [4]: CCTE_Shafer_MEA_dev_burst_rate: CCTE's Neural Network Formation Assay for Burst Rate, Shafer Lab (AID 2284042). In a few lines: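 Cells plated, treated day 0; recorded DIV 5, 7, 9, 12; fed and re-treated DIV 5, 9. Endpoint: bursts per recording time, active-electrode well mean, trapezoidal AUC, fitted in decreasing direction against DMSO baseline.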
Assay [5] is described as follows: CCTE_Shafer_MEA_dev_per_burst_interspike_interval: CCTE's Neural Network Formation Assay for Burst Interspike Interval, Shafer Lab (AID 2284044). An outline of the steps: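 Primary rat cortical neurons on 48-well MEA plates, exposed from day 0 through day 12, treatment renewed at DIV 5 and 9. Within-burst interspike interval recorded days 5, 7, 9, 12, well-averaged, summarised as AUC; negative fit versus DMSO.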

Assay [6] can be described thus: CCTE_Shafer_MEA_dev_burst_duration_mean: CCTE's Neural Network Formation Assay for Mean Burst Duration, Shafer Lab (AID 2284045). An outline of the steps:
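Network-formation assay in primary rat cortical neurons; treatment spans twelve days of development. Mean burst duration per well is integrated by trapezoidal AUC and fitted in the loss-of-signal direction against DMSO baseline.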

Assay [7] in a line: CCTE_Shafer_MEA_dev_interburst_interval_mean: CCTE's Neural Network Formation Assay for Mean Interburst Interval, Shafer Lab (AID 2284046).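 Further: curve fitted for decrease in interburst interval relative to DMSO.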 In a few lines: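 Developing rat cortical networks on 48-well MEAs receive compound from the day of plating. Burst intervals from each active electrode are averaged per well, and AUC over the recording days is fitted in the negative direction against DMSO.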

A short description of assay [8]: CCTE_Shafer_MEA_dev_inter_network_spike_interval_mean: CCTE's Neural Network Formation Assay for Mean Inter-network Spike Interval, Shafer Lab (AID 2284047). In a few lines: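 Rat cortical cultures, 1.5 x 10^5 cells/well on 48-well MEA plates; continuous exposure days 0–12, medium and compound refreshed DIV 5, 9. Mean time between consecutive network-spike peaks; AUC across DIV 5/7/9/12; DMSO baseline, negative fitting direction.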

The nature of assay [9]: CCTE_Shafer_MEA_dev_network_spike_number: CCTE's Neural Network Formation Assay for Number of Network Spikes, Shafer Lab (AID 2284048).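 Further: synchronized bursts across electrodes counted on days 5 7 9 12 and integrated as AUC.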 An outline of the steps:
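Extracellular recordings from 16-electrode wells track network formation in rat cortical cultures under continuous treatment from plating. The endpoint is network spike number, expressed as AUC across DIV 5–12 relative to DMSO vehicle.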

The nature of assay [10]: CCTE_Shafer_MEA_dev_spike_duration_mean: CCTE's Neural Network Formation Assay for Mean Spike Duration, Shafer Lab (AID 2284051).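 Further: mean network spike duration pooled as area under curve over DIV 5 to 12 recordings.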 In a few lines:
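Readout is the average length of network spikes, clustered firing across electrodes, summed over DIV 5, 7, 9 and 12 as area under the curve. Neurons from rat cortex developed networks on MEA plates under continuous 12-day exposure.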

The nature of assay [11]: CCTE_Shafer_MEA_dev_network_spike_duration_std: CCTE's Neural Network Formation Assay for Standard Deviation of Network Spike Duration, Shafer Lab (AID 2284052).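 Further: hits are decreases in network spike duration SD versus DMSO vehicle.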 In a few lines: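 Read-out is the trapezoidal area-under-the-curve across recordings made on days 5, 7, 9 and 12, fitted in the negative direction against DMSO baseline. Neurons were primary rat cortical cells treated from day 0, with treatment renewed at each feed.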

Assay [12] in a line: CCTE_Shafer_MEA_dev_per_network_spike_spike_number_mean: CCTE's Neural Network Formation Assay for Mean Number of Spikes in a Network Spike, Shafer Lab (AID 2284053). An outline of the steps:
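Continuous twelve-day exposure of developing rat cortical networks grown over 16 microelectrodes per well; spontaneous firing is captured at four time points, and the per-network-spike spike number is integrated over development by trapezoidal AUC.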

Assay [13] in a line: CCTE_Shafer_MEA_dev_per_network_spike_spike_percent: CCTE's Neural Network Formation Assay for Percent of Spikes in a Network Spike, Shafer Lab (AID 2284054). In a few lines: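 Developing networks of rat cortical neurons are dosed at day 0 and recorded extracellularly four times up to day 12. The endpoint is the area under the curve of percent spikes in network spikes, fitted in the negative direction relative to DMSO.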

Assay [14] in a line: CCTE_Shafer_MEA_dev_LDH: CCTE's Lactate Dehydrogenase Assay for Cytotoxicity in the Neural Network Formation Assay, Shafer Lab (AID 2284068; active means hit-call score of the fitted dose curve at least 0.9, where 1 is the maximum;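 further: exposure for twelve days from plating with re-dosing on DIV 5 and 9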). An outline of the steps:
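Cytotoxicity companion to network-formation recordings: rat cortical neurons received compound over 12 days of development, re-dosed at DIV 5 and 9 feeds. Viability was inferred from LDH enzyme activity relative to DMSO.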

Assay [15] is described as follows: CCTE_Shafer_MEA_dev_AB: CCTE's Alamar Blue Assay for Cytotoxicity in the Neural Network Formation Assay, Shafer Lab (AID 2284083; active means hit-call score of the fitted dose curve at least 0.9, where 1 is the maximum;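 further: resazurin reduction fluorescence as viability of cultured neurons; twelve days of exposure from plating with re-dosing on DIV 5 and 9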). An outline of the steps:
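Fluorescent resazurin reduction serves as the viability read-out, with DMSO as negative control and baseline. Cells were primary rat cortical neurons grown on MEA plates and dosed from day 0 to day 12, treatment renewed on DIV 5 and 9.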

The nature of assay [16]: CCTE_Shafer_MEA_dev_mutual_information_norm: CCTE's Neural Network Formation Assay for Mutual Information Normalization, Shafer Lab (AID 2284091). An outline of the steps:
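Exposure of primary rat cortical neurons began at plating and ran to DIV 12, with full media and treatment renewal after DIV 5 and 9 recordings. Mutual information AUC (DIV 5–12) was analysed for loss versus DMSO.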

Assay [17] is described as follows: CCTE_Shafer_MEA_dev_correlation_coefficient_mean: CCTE's Neural Network Formation Assay for Mean Correlation Coefficient, Shafer Lab (AID 2284093). In a few lines: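 Read-out: well-mean correlation coefficient of spike trains between electrode pairs, collapsed over four recording days as trapezoidal area-under-the-curve. Developing rat cortical neuron networks grown on MEAs received test chemical continuously from plating.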

Assay [18] is described as follows: UKN2_HCS_IMR90_neural_migration: University of Konstanz (UKN) Leist Lab Neural Crest Cell Migration Assay in human induced IMR90 Pluripotent Stem Cells (UKN2) (AID 2284204). Particulars: actives raise or lower the signal. An outline of the steps:
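Using a 96-well stopper format with PLO/laminin/fibronectin coating, neural crest cells from iPSC migrate in cytokine-supplemented N2-S medium; after 24 h, chemicals are applied for a further 24 h, then cells are imaged after dye staining.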

Assay [19] can be described thus: IUF_NPC1b_proliferation_BrdU_72hr: Leibniz Research Institute for Environmental Medicine (IUF) 72-hour Neural Progenitor Cell Bromodeoxyuridine (BrdU) Proliferation Assay (NPC1b) (AID 2284207). In a few lines:
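Neural progenitor spheres of human fetal origin are treated for three days; BrdU added for the last 16 h is quantified by luminescence ELISA, with DMSO as baseline and EGF/FGF omission as positive control.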

Assay [20] can be described thus: IUF_NPC1a_proliferation_area_72hr: Leibniz Research Institute for Environmental Medicine (IUF) 72-hour Neural Progenitor Cell Proliferation Area Assay (NPC1a) (AID 2284208). An outline of the steps: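 Single 0.25–0.35 mm human fetal neural progenitor spheres in proliferation medium with EGF and FGF, exposed 72 h from plating without renewal at 37C, pH 7.2-7.6. Sphere area growth measured by automated phase-contrast imaging, relative to DMSO.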

A short description of assay [21]: CCTE_Mundy_HCI_Cortical_Synap_Neur_Matur_NeuriteSpotCountPerNeuriteLength: CCTE's Synaptogenesis and Neurite Maturation Assay in rat cortical cells for Neurite Spot Count per Neurite Length, Mundy Lab (AID 2284210). An outline of the steps:
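Neurite-associated synapse density (synaptophysin puncta per unit neurite length) is measured by fluorescence high-content imaging in rat cortical cultures treated from DIV 7 and fixed at DIV 12, with DMSO as negative control.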

The nature of assay [22]: CCTE_Mundy_HCI_Cortical_NOG_NeuriteCount: CCTE's Neurite Outgrowth Assay in rat cortical cells for Neurite Count, Mundy Lab (AID 2284212).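 Further: cells fixed about two days after chemical exposure began.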 In a few lines:
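Rat cortical primary cells; compound added 2 h post-plating, 1/10 dilution of working solution. Anti-betaIII-tubulin/AF488 ICC; ArrayScan neurite count vs DMSO.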

The structures appear in SMILES notation. Records with an inconclusive call do not appear. Calls of active or inactive are those of the source. How the source made its calls, unless noted: active means hit-call score of the fitted dose curve at least 0.9, where 1 is the maximum; inactive means score below 0.9.

For `COP(=O)(OC)SCN1C(=O)c2ccccc2C1=O`, the call in assay [1], in assay [2], in [3], in [4], in assay [5] and in assay [6] was inactive. For the same molecule, the molecule was classed as inactive in assay [7], in assay [8], in [9], in assay [10], in assay [11] and in assay [12]. In addition, the result in assay [13], in assay [14], in assay [15], in [16], in assay [17] and in [18] was inactive. Moreover, the molecule was called inactive in [20], in assay [21] and in assay [22]. The AC50 in assay [19] was 24.8 µM (active).
